# The campaign covered roughly 320,000 compounds. About 22,000 (6.9%) were called active. Roughly 27% stayed inconclusive and do not appear here. Shown is part of a subset that was picked to be rich in actives. Unmarked numbers belong to inactive results. Calls come from the whole dose curve; as a rule, active = well fitted inhibition curve with a large enough effect; inconclusive = small, poorly fitted or top-dose-only effect, or another doubt; inactive = no such curve, though single readings can be large or run the other way.
# Test: Primary qHTS for delayed death inhibitors of the malarial parasite plastid, 96 hour incubation
# Conditions: P. falciparum luciferase reporter growth; series mostly up to 28.7 µM; activity change, negative = inhibition: at the top concentration
# How it was run: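 Parasite growth measured via integrated firefly luciferase reporter in P. falciparum. Infected erythrocytes at 2% hematocrit, 0.05% parasitemia final were treated 96 hours at 37 C under 5% CO2, and luminescence was read.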
# % is set by controls: 0 for no effect and ±100 for the full control effect; potency is the fitted concentration of half-maximal effect.
Compound,Potency,"activity change, negative = inhibition [%]"
O=c1c2cc([N+](=O)[O-])ccc2nc2n1CCC2,,0
COc1ccccc1OCc1ccc(C(=O)NC(C)c2ccccc2)o1 (centres undefined),,220
CCN(CC(=O)NCc1cccs1)C(=O)c1cccc(S(=O)(=O)Nc2ccccc2OC)c1,,15.4
CCc1cc(=O)oc2c(C)c(OCC(=O)N3CC[C@@]4(O)CCCC[C@H]4C3)ccc12,,-25.6
COc1ccc(Cn2c(=S)[nH]c3cc(C(=O)NCCCN4CCOCC4)ccc3c2=O)cc1,,12.8
CC(=O)c1nc2ccccc2n1Cc1ccccc1,,10.7
O=C(O)Cn1c(Cc2ccccc2)nc2ccccc21,,174
O=C(NCc1cccs1)c1ccc(Br)o1,,26.7
Nc1ncc(CN2CCCC(C(=O)Nc3ccc(-c4ccco4)cc3)C2)cn1 (centres undefined),,58.2
COc1ccc(C2=NN(C(=O)CSc3nnnn3C)C(c3ccco3)C2)cc1 (centres undefined),,12.9
CCN(CC)c1ccc(S(=O)(=O)N2CCCCC2)cc1NC(=O)C1=COCCO1,10.4 µM (active),
CN(C)CCCSc1ccccc1NC(=O)/C=C/c1ccccc1,12 µM (active),
COc1cccc(CN(C)CC2CCCN(CCc3ccc(Cl)cc3)C2)c1OC (centres undefined),2.94 µM (active),
CC(=O)N1CCc2c(sc(NC(=O)CCS(=O)(=O)c3ccc(C)cc3)c2C(N)=O)C1,,-29.3
COc1ccc2c(c1)N(C)/C(=C1/SC(=S)N(NC(C)=O)C1=O)S2,,0
O=C(NCCCN1CCCCCC1)C1CC(=O)N(C2CCCC2)C1 (centres undefined),3.7 µM (active),
Cc1c(C=O)c2ccccc2n1CCOc1ccccc1,,13.8
CCC(C)N(C)C1CCN(C(=S)Nc2ccc(OC)cc2)CC1 (centres undefined),,-7.01
CCCCn1c(N)c(N(CCC(C)C)C(=O)CC2OC(=O)c3ccccc32)c(=O)[nH]c1=O (centres undefined),4.65 µM (active),
CCCCc1nc(NCc2ccccc2)c(C#N)c2c1CCCC2,5.22 µM (active),
CCCCc1nc(SCC(=O)Nc2nnc(C(C)C)s2)n[nH]1,,17.1
CCCCSc1nnc2c(n1)OC=Nc1ccccc1-2,,23.8
O=C(CN1CCN(S(=O)(=O)/C=C/c2ccccc2)CC1)Nc1ccc(N2CCOCC2)cc1,,-2.43
N#Cc1cccc(CN2CCC(=O)N([C@H](CO)c3ccccc3)CC2)c1,,-14.1
COc1cc(NC(=O)c2ccccc2)c(OC)cc1NC(=O)Cc1ccccc1,,177
Cc1cccc(C(=O)NNC(=O)CSc2nnc(C(C)C)n2C)c1,,19
Cc1ccc(CCN2CC(C(=O)NCCc3ccccc3)CC2=O)cc1 (centres undefined),,68.2
O=C(NCCc1ccc(F)cc1)c1ccc2nccnc2c1,,351
CCc1ccc(C2C(C#N)=C(N)Oc3n[nH]c(CC(=O)OC)c32)cc1 (centres undefined),,-3.61
